The structures appear in SMILES notation. About 83,000 compounds went through this panel and 20% of them were active in at least one assay; those are over-represented in the sample as a whole.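 Treatment: one concentration, 48 hours, 96-well format. Scoring: percent growth, with anything below 10 considered active.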 Unmarked numbers belong to inactive results.

The experiment deals with HCC-2998 colon. The experiment can be described thus: NCI-60 one-dose screen, 48 h (100 = growth as untreated, 0 = no growth, -100 = all killed). As to conditions: 10 µM unless noted.
As to `Fc1c[c-]c(-c2ccccn2)c(F)c1.[CH3-].[Pt+2].c1ccc([PH+](c2ccccc2)c2ccccn2)cc1`, the growth is 20.2%.

As to `CC(=O)O[C@@H]1CC[C@]2(C)[C@H]3CC[C@]4(C)C(=O)CC[C@H]4[C@@H]3C[C@@H]3SC(N)=N[C@@]32C1`, the growth was 82.1%. As to `COc1cc2c(cc1OCc1ccccc1)C(CC(C)C)=[N+](C)CC2`, the growth was 79%. To `CC(C)=CCC[C@H](C(=O)O)[C@@H]1CC[C@]2(C)C3=C(CC[C@@]12C)[C@@]1(C)CC[C@H](O)C(C)(C)[C@@H]1CC3` belongs 100%.

In the case of `CC(C)=CCc1c(O)c(C(=O)CC(C)C)c(O)c2c(-c3ccccc3)cc(=O)oc12`, the growth was 42.4%.

For the molecule `Cc1ccc(C(Cc2ccccc2)NCCO)cc1` (configuration not stated), the growth is 99.9%.

Turning to `O=C(O)CNC(=O)C(Cl)(Cl)Cl`, the growth is 104%. `COC(=O)[C@@H](C)C[C@H](Cc1ccccc1)NC(=O)c1csc([C@@H](C[C@H](C(C)C)N(C)C(=O)[C@@H](NC(=O)[C@H]2CCCCN2C)c2ccc(F)cc2)OC(C)=O)n1`: the growth is 10.1%. `C[C@]12CC[C@H]3[C@@H](C[C@@H]4SC(Nc5ccccc5)=N[C@@]45CC(O)CC[C@]35C)[C@@H]1CCC2O` (some centres not stated): the growth was 98.2%. For `COc1ccc(/C=C\c2cc(OC)c(OC)c(OC)c2)cc1NC(=O)/C=C/c1cc(OC)c(OC)c(OC)c1`, the growth was 91.2%.

As to `O=C(N/N=C/c1ccc(N(CCCl)CCCl)cc1)c1cccc2ccccc12`, the growth was 87.7%. With `CC(=O)O[C@H](C[C@H](C(C)C)N(C)C(=O)[C@@H](NC(=O)[C@H]1CCCCN1C)C(C)C)c1nc(C(=O)N[C@@H](Cc2ccccc2)C[C@H](C)C(=O)O)c(CCOCc2ccccc2)s1`, the growth was 16.3%.

Values taken from PubChem BioAssay (NCI).
